From PubChem BioAssay (NCATS) come the findings set out here.

Where “and” joins values, the source holds several entries; their conditions need not be identical. Equal entries are not always repeated. A number with no mark means an inactive call. Records with an inconclusive call do not appear. Calls of active or inactive are those of the source. Unless noted, calls come from the whole dose curve; as a rule, active = well fitted curve in the direction sought with a large enough effect; inconclusive = small, poorly fitted or top-dose-only effect, or another doubt; inactive = no such curve, though single readings can be large; an effect the other way counts as inactive or inconclusive.

Experiment [1] in a line: Cell Viability - N2a (AID 540).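 Note: plate controls were DMSO alone for no effect and tamoxifen control for full effect; nearly all actives have a fitted effect of over 45% in size.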 The note with it: N2a mouse neuroblastoma cell viability; activity change, negative = cytotoxicity: at 92.2 µM (top of the series). Put shortly: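 In this qHTS cytotoxicity screen, ATP-dependent luciferase luminescence reports viable N2a cells after a 40 hr compound exposure in complete culture medium. Potencies are AC50 values from standard Hill equation fits.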

Experiment [2] in a line: Cellular Toxicity (caspase-3) Jurkat (AID 655).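 Note: cells exposed to compound for 16 h at 37 °C before reading.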 To be noted: Jurkat caspase-3 activation, luminescence; caspase-3 activation: at 92.2 µM (top of the series), DMSO = 0%, tamoxifen = 100%. Put shortly: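 Luminescent caspase-3/7 readout (aminoluciferin substrate cleavage) in human T-cell leukemia Jurkat cells after 16 hr compound exposure. Concentration-response normalized to DMSO and 100 uM tamoxifen; AC50 by standard Hill equation.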

The nature of experiment [3]: Cellular Toxicity (caspase-3) BJ (AID 658).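 Note: 0% = DMSO basal and 100% = 10 µM staurosporine.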 The note with it: BJ fibroblasts, luminescence, normalized: DMSO 0%, staurosporine 100%; series mostly up to 91.7 µM. A digest of the protocol:
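Plated BJ cells (1000/well) rested 5 hr, received compound for 16 hr at 37 °C, then Caspase-Glo 3/7 reagent for 1 hr at room temperature before luminescence reading.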

Experiment [4] can be described thus: MultiTox-Fluor Cytotoxicity Assay - LYMP1-002 - Live Cells (AID 955). Note: % is set by controls: 0 for no effect and ±100 for the full control effect. The note with it: LYMP1-002 lymphoblastoid live-cell protease fluorescence viability; series mostly up to 46.1 µM. A digest of the protocol:
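In this qHTS viability format, lymphoblastoid cells (LYMP1-002, human) received compound for 16 hr at 37 C. Fluorogenic GF-AFC cleavage by viable cells was detected at 405/510 nm after 1 h at room temperature.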

Experiment [5] can be described thus: Cell Viability - LYMP2-004 (AID 966).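 Note: cells exposed to compound for 24 h; plate controls were DMSO only for no effect and tetraoctylammonium bromide control for full effect; nearly all actives have a fitted effect of over 65% in size.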 To be noted: LYMP2-004 lymphoblastoid cell viability, qHTS; series mostly up to 92.2 µM. Put shortly: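 Viable-cell number estimated from ATP luminescence (CellTiter-Glo) in 2500 human lymphoblastoid cells/well after 24 hr at 37 C with compound. AC50 fitted to the standard Hill equation.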
For orientation: Quantitative high-throughput screening tests each substance at several concentrations.

Experiment [6] is described as follows: Cell Viability - LYMP2-025 (AID 976).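 Note: cells exposed to compound for 24 h at 37 °C; plate controls were DMSO only for no effect and tetraoctylammonium bromide control for full effect.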 The note with it: LYMP2-025 lymphoblastoid cell viability; series mostly up to 92.2 µM. A digest of the protocol: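 Luminescent ATP readout after 24 hr treatment of a human lymphoblastoid line (LYMP2-025, 2500 cells/well, 37 C). Reagent developed 30 min at room temperature; AC50 fitted with the Hill equation.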
The nature of experiment [7]: Cell Viability - LYMP2-002 (AID 977).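 Note: compound exposure lasted 24 h at 37 °C; plate controls were DMSO only for no effect and 92 µM tetraoctylammonium bromide for full effect.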 To be noted: LYMP2-002 lymphoblastoid cell viability, qHTS; series mostly up to 92.2 µM. Put shortly:
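In this qHTS viability screen, 2500 human lymphoblastoid cells per well receive compound for 24 hr at 37 C, and luciferase-based ATP luminescence gives the viability signal. Tetraoctylammonium bromide serves as positive control.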

Experiment [8] is described as follows: Cell Viability - LYMP2-012 (AID 982).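 Note: cellular ATP by luciferase luminescence where a drop means cytotoxicity; cells exposed to compound for one day before reading; 0% = DMSO only and full loss = 92 µM tetraoctylammonium bromide; nearly all actives have a fitted effect of over 55% in size.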 The note with it: LYMP2-012 lymphoblastoid cell viability qHTS; series mostly up to 92.2 µM.
The nature of experiment [9]: Cell Viability - LYMP2-014 (AID 983).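 Note: cells exposed to compound for 24 h at 37 °C; plate controls were DMSO only for no effect and 92 µM tetraoctylammonium bromide for full effect; nearly all actives have a fitted effect of over 50% in size.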 The note with it: LYMP2-014 lymphoblastoid cells, viability qHTS; series mostly up to 92.2 µM. Put shortly:
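Quantitative HTS in lymphoblastoid cells: 24 hr compound exposure, then CellTiter-Glo ATP luminescence. Positive control was tetraoctylammonium bromide, 6.4pM to 92 uM.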

Experiment [10] is described as follows: Cell Viability - LYMP2-020 (AID 986).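 Note: cells exposed to compound for 24 h at 37 °C; plate controls were DMSO only for no effect and tetraoctylammonium bromide at 92 µM for full effect; nearly all actives have a fitted effect of over 55% in size.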 The note with it: series mostly up to 92.2 µM. A digest of the protocol:
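Cells at 2500 per well receive a 24 hr compound exposure at 37 C. Viability is measured as ATP-dependent luciferase luminescence, with AC50 modeled from qHTS concentration-response curves.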

The nature of experiment [11]: Cell Viability - LYMP2-022 (AID 987).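 Note: 0% = DMSO alone and full effect = tetraoctylammonium bromide at 92 µM; nearly all actives have a fitted effect of over 55% in size.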 To be noted: LYMP2-022 lymphoblastoid cell viability; series mostly up to 92.2 µM. Put shortly: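 In this qHTS cytotoxicity screen, compound titrations were incubated 24 hr at 37 C with human lymphoblastoid cells in complete medium. Luciferase-based ATP luminescence provided the viability signal.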
The target of experiment [12] is Vitamin D3 receptor (Homo sapiens) (UniProt P11473). Description: qHTS assay for small molecule agonists of vitamin D receptor signaling (AID 588543; calls by dose curve;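 note: 0% = DMSO basal and 100% = reference agonist control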). To be noted: HEK293T VDR-UAS-bla, beta-lactamase ratio, 16 h; series mostly up to 76.8 µM. A digest of the protocol: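 β-lactamase reporter, VDR-UAS-bla HEK293T, agonist mode. Cells plated 5 h at 37 °C, compound titration 16 h at 37 °C, CCF4 dye 2 h RT, ratio 460/530 nm. Hill fit → EC50, efficacy vs 50 nM 1α,25-(OH)2D3.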
Vitamin D3 receptor (Homo sapiens), sequence (P11473 whole entry, looked up): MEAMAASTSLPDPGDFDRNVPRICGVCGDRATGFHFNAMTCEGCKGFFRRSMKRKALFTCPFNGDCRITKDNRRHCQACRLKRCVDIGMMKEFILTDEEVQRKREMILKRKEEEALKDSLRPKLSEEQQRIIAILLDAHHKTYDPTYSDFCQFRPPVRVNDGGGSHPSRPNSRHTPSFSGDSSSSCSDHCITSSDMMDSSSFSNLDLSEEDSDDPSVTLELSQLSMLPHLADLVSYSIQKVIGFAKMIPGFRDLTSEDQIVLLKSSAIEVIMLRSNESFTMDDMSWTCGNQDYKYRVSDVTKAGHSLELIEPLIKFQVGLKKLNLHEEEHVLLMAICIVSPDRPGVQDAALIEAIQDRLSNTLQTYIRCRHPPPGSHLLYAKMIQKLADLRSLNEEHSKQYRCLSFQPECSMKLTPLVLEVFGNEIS

For experiment [13], the target named is Retinoic acid receptor RXR-alpha (Homo sapiens) (UniProt P19793). The experiment in a line: qHTS assay for small molecule antagonists of retinoid X receptor alpha signaling (AID 588546; active = well fitted inhibition curve with a large enough effect in the signal ratio, with a control signal flat, not every such curve was filed as active; the % refers to the signal ratio; note: % is set by controls: 0 for no effect and ±100 for the full control effect). To be noted: HEK293T RXRa-UAS-bla, beta-lactamase ratio, antagonist mode. A digest of the protocol: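 Beta-lactamase reporter inhibition, read as CCF4 fluorescence ratio (ex 405, em 460/530 nm) after 2 h at RT. HEK293T UAS-bla cells, 2500/well, were stimulated with 9-cis-RA at 500 or 100 nM final alongside test compound for 18 h at 37 C.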
Retinoic acid receptor RXR-alpha (Homo sapiens), sequence (P19793 whole entry, looked up): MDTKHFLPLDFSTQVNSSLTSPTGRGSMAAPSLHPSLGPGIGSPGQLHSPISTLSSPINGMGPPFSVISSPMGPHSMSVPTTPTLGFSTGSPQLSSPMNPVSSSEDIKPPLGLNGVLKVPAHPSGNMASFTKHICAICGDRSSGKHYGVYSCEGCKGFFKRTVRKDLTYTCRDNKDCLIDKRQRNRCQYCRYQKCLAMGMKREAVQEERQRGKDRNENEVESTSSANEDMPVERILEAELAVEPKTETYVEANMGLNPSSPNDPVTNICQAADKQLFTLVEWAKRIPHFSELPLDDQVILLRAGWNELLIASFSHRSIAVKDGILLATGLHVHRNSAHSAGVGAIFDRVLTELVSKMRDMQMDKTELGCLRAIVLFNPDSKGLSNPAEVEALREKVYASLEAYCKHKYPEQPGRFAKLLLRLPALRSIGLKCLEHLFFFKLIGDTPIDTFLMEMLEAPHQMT

The target of experiment [14] is Voltage-gated inwardly rectifying potassium channel KCNH2 (Homo sapiens) (UniProt Q12809). Description: qHTS Assay for Small Molecule Inhibitors of the Human hERG Channel Activity (AID 588834).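 Note: lower thallium flux fluorescence means stronger hERG block; nearly all actives have a fitted effect of over 50% in size.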 Note: potency is the fitted concentration of half-maximal effect. The note with it: U2OS BacMam hERG, FluxOR thallium flux fluorescence; series mostly up to 92.2 µM. Put shortly:
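Thallium-flux (FluxOR) read-out on FDSS: fluorescence read 10 s before and 2 min after stimulation buffer. hERG-BacMam-transduced U2OS cells, compound exposure about 10 min. AC50 by standard Hill equation.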

The nature of experiment [15]: qHTS assay for small molecule activators of the p53 signaling pathway (AID 651743; active = well fitted activation curve with a large enough effect in the signal ratio, not every such curve was filed as active; the % refers to the signal ratio; note: % of control where 0% means no effect). The note with it: HCT-116 p53RE-bla, beta-lactamase FRET ratio, 16 h; activation: active compounds read high. Put shortly:
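Here HCT-116 cells with an integrated p53-responsive beta-lactamase gene were incubated with compounds (16 hours, 37 C) after a 5-hour plating period; beta-lactamase activity was detected as fluorescence intensity via B/G FRET substrate.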

A short description of experiment [16]: qHTS assay for cell viability of HEK293 cells (AID 743288). Note: % is set by controls: 0 for no effect and ±100 for the full control effect; nearly all actives have a fitted effect of over 50% in size. To be noted: ATP luminescence (CellTiter-Glo), 18 h, active compounds read low. Put shortly: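 ATP luminescence (CellTiter-Glo) reports metabolically competent cell number after parental HEK293 cells, 2,000/well, were treated with DMSO-dissolved compounds for 18 h at 37 C; reagent incubation 30 min, room temperature.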

Experiment [17] is described as follows: Cell Viability - HepG2 (AID 433; calls by dose curve;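 note: potency is the fitted concentration of half-maximal effect; cells exposed to compound for 40 hours; potency for ATP loss meaning cytotoxicity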). The note with it: qHTS. A digest of the protocol: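 ATP luminescence (CellTiter-Glo) after 40 h compound exposure, 37 °C, HepG2, 1500 cells/well, complete medium. Normalized: DMSO = basal, 100 uM tamoxifen = 100% inhibition. AC50 via standard Hill equation.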
Experiment [18] is described as follows: Cell Viability - LYMP2-011 (AID 969).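 Note: cells exposed to compound for 24 hours; 0% = DMSO only and full inhibition = 92 µM tetraoctylammonium bromide; nearly all actives have a fitted effect of over 60% in size.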 To be noted: LYMP2-011 lymphoblastoid cells viability; series mostly up to 92.2 µM. Put shortly:
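Cells seeded at 2500 per well rest 5 hr before compound addition, then incubate 24 hr at 37 C. CellTiter-Glo reagent is added for 30 min at room temperature before luminescence detection.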

Experiment [19] can be described thus: Cell Viability - LYMP2-023 (AID 975).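 Note: cellular ATP measured by luciferase luminescence as viability proxy; cells exposed to compound for 24 hours at 37 °C; plate controls were DMSO only for no effect and 92 µM tetraoctylammonium bromide control for full effect; nearly all actives have a fitted effect of over 55% in size.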 To be noted: LYMP2-023 lymphoblastoid cell viability; series mostly up to 92.2 µM. Put shortly: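 In this qHTS, ATP-based luciferase luminescence (CellTiter-Glo) is quantified in human lymphoblastoid cells after 24 hr compound treatment at 37 C; tetraoctylammonium bromide serves as positive control. Concentration-response curves are Hill-fitted to give AC50.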

The nature of experiment [20]: Cell Viability - LYMP2-016 (AID 984). The note with it: LYMP2-016 lymphoblastoid cell viability, qHTS; series mostly up to 92.2 µM. Put shortly: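 qHTS, 1536-well: 2500 LYMP2-016 cells/well, 5 hr 37 C, compound added, 24 hr 37 C, CellTiter-Glo 30 min RT, luminescence. Tetraoctylammonium bromide positive control. AC50 via Hill fit.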

Voltage-gated inwardly rectifying potassium channel KCNH2 (Homo sapiens), sequence (Q12809 whole entry, looked up): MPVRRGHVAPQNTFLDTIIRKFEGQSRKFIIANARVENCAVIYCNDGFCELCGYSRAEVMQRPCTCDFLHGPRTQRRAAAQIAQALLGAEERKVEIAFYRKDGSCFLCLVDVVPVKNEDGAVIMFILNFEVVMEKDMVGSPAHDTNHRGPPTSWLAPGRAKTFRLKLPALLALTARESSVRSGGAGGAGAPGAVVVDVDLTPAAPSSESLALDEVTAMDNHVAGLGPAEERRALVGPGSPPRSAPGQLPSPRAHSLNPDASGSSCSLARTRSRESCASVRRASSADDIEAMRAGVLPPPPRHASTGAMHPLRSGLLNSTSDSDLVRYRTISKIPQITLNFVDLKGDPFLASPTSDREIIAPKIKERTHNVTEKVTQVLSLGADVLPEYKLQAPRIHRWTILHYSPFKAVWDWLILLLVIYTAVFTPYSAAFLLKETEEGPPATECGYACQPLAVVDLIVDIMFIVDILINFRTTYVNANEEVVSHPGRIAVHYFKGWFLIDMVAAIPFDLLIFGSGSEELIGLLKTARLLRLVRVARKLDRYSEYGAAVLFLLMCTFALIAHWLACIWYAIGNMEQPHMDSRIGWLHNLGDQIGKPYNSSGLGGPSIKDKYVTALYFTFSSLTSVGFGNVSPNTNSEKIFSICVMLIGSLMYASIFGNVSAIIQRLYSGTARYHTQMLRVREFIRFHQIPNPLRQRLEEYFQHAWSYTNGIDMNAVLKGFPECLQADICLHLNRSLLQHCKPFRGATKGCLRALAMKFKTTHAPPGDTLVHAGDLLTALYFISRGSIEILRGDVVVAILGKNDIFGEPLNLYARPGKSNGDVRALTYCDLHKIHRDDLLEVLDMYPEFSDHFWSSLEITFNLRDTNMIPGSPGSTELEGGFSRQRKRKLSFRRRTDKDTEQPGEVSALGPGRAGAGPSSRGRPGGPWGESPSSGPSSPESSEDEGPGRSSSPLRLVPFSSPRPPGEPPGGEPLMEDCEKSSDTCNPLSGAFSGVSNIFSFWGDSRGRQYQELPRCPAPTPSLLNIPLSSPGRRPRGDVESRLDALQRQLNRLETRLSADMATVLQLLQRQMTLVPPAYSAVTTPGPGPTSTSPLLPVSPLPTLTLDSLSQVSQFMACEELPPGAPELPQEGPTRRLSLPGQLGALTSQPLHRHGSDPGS

In the case of `c1ccc(N=NNc2ccccc2)cc1`, the Potency entry in experiment [1], in experiment [5], in experiment [6], in experiment [7], in experiment [8] and in [9] was “inactive” throughout. For the same compound, the Potency entry in experiment [10] and in experiment [11] was “inactive” each time. Further, the caspase-3 activation in [2] was 6.34%. For the same compound, the compound was called inactive in [3], in experiment [4] and in experiment [12]. The max response in experiment [13] is -17.2%; in experiment [16] it was 5.57% and -4.44%. Also, in experiment [14], the Potency is 39.8 µM (active). In addition, the activation in experiment [15] is -4.25% and -0.499%.

Consider `COC(=O)c1ccccc1N`, for which, in experiment [17], the Potency is over 92 µM. Besides, the Potency result in experiment [1], in experiment [18], in experiment [19], in experiment [6], in [8] and in [9] was “inactive” each time. In addition, the Potency entry in experiment [20], in [10], in experiment [11] and in [14] was “inactive” in each case. The outcome in experiment [3], in experiment [4] and in experiment [12] was inactive. For the same compound, the figures for the max response in [13] and in experiment [16] were 17.4% and -4.36%, respectively. In experiment [15], the activation was -1.42%.

On to `CC(C)Br`, for which the Potency entry in experiment [1], in experiment [5], in experiment [19], in experiment [6], in experiment [7] and in [8] was “inactive” each time. Further, the Potency entry in experiment [9], in experiment [20], in [10], in experiment [11] and in [14] was “inactive” each time. In [2], the caspase-3 activation was 0.12%. In addition, the outcome in experiment [4] and in [12] was inactive. For the same compound, the max response in experiment [13] was -3.19%. Moreover, the activation in [15] was -2.41%.

With `c1ccc(NNc2ccccc2)cc1`, the Potency entry in experiment [1], in experiment [19], in experiment [6], in [7], in [8] and in [9] was “inactive” throughout. The Potency result in experiment [20] and in experiment [11] was “inactive” in each case. For the same compound, the caspase-3 activation in experiment [2] was 0.504%. The outcome in experiment [3], in experiment [4] and in experiment [12] was inactive. Besides, the max response in [13] was 1.29% and 6.1%; in [16], 2.88% and -1.77%. In addition, the activation in experiment [15] was -0.259% and 0.698%.

Take `O=c1ccc(=O)[nH][nH]1`: the Potency result in experiment [1], in [5], in experiment [18], in experiment [6], in [7] and in [8] was “inactive” in each case. Besides, the Potency entry in experiment [9], in [20], in experiment [11] and in experiment [14] was “inactive” each time. Moreover, in [2], the caspase-3 activation is 1.49%. Moreover, the result in experiment [3] and in experiment [12] was inactive. In addition, in [13], the max response is -4.77% and 2.87%. Also, the activation in [15] is -0.833% and -3.13%.
